Inconclusive results are not listed. Calls of active or inactive are those of the source. Calls come from the whole dose curve; as a rule, active = well fitted inhibition curve with a large enough effect; inconclusive = small, poorly fitted or top-dose-only effect; inactive = flat fitted curve, though single readings scatter.

We go through 14 molecules from PubChem BioAssay AID743381 (National Center for Advancing Translational Sciences (NCATS), 2014).

Chain of Phosphatidylinositol 5-phosphate 4-kinase type-2 alpha (Homo sapiens) (P48426 whole entry, looked up, canonical isoform): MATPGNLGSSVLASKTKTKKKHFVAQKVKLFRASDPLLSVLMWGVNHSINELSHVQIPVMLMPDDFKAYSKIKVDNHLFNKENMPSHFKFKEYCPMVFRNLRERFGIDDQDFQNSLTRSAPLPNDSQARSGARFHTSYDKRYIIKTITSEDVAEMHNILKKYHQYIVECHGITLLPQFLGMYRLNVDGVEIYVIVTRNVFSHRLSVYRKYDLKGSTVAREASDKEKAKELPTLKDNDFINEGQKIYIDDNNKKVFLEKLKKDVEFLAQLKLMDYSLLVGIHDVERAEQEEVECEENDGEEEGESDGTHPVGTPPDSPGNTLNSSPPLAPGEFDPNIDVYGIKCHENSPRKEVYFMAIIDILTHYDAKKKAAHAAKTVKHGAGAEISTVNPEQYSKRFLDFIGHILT

The test addresses Phosphatidylinositol 5-phosphate 4-kinase type-2 alpha (Homo sapiens) (UniProt P48426). The experiment in a line: qHTS for Inhibitors of PI5P4K: PI5P4K-alpha Confirmatory Assay for Probe SAR. The conditions noted are these: Purified PI5P4Kalpha, ADP-Glo luminescence, 60 min; series mostly up to 76.9 µM; activity change, negative = inhibition: at the top concentration. The source says: In addition to finding PI5P, we discovered the type II phosphatidylinositol 5-phosphate 4-kinase (PI5P4K) family (alpha, beta, gamma isoforms) that catalyze the conversion of PI5P to PI(4,5)P2. Alternatively, PI(4,5)P2 can also be synthesized through phosphatidylinositol-4-phosphate (PI4P) by the type I phosphatidylinositol 4-phosphate 5-kinases (PI4P5K). These PI5P4K enzymes therefore represent one way by which cells can regulate endogenous PI5P levels and play important roles in insulin signaling and in stress responses. […] A qHTS PI5P4Kalpha ADP-Glo assay was developed to identify specific modulators of human PI5P4K, phosphatidylinositol-5-phosphate 4-kinase (Type II PIPK). This assay was screened against the MLSMR containing ~400,000 small molecules (PubChem AID 652105). The same assay was used to validate subsequent Medicinal Chemistry efforts on the active compounds and its analogs. Inhibition of the enzyme activity (signal decrease) is the desired outcome for this assay. Davis et al., PLoS One. 2013; 8(1):e54127. NIH Chemical Genomics Center [NCGC] NIH Molecular Libraries Probe Centers Network [MLPCN] MLPCN Grant: MH096575 Assay Submitter (PI): Atsuo Sasaki, Beth Israel Deaconess Medical Center
Two microliter of PI5P4Kalpha/substrate buffer (columns 1-2, 5-48) was dispensed into Greiner white solid bottom 1536-well assay plates; column 3 received only PI5P4Kalpha buffer as no substrate control; column 4 receives only substrate buffer as no PI5P4Kalpha controls. Final assay buffer consists of 0.038 M HEPES pH 7.4, 0.28 mM EGTA, 0.1 % CHAPS, and 5% DMSO (final concentration). Compounds were then transferred via Kalypsys pin tool equipped with 1536-pin array. Following addition of compound, 1 uL of ATP (5 uM final concentration) was added to initiate the reaction. ATP was diluted in an assay buffer consisting of 0.02 M HEPES pH 7.4, 60 mM MgCl2, 15 uM ATP, and 0.1% CHAPS. The plates were then incubated at room temperature for 60 minutes. ADP-Glo reagent 1 was added and plates incubated for 45 minutes. ADP-Glo reagent 2 was added and the plates were incubated for 30 minutes. The plates were transferred to a ViewLux high-throughput CCD imager (PerkinElmer) wherein single end-point measurements of luminescence were acquired using a clear filter.
Regarding `O=C1Nc2ccccc2/C1=C/c1ccc[nH]1`, the “activity change, negative = inhibition” value was 11% (inactive).

On to `O=C1Nc2ccccc2/C1=C\c1cc(F)c(O)c(F)c1`, for which the Potency was 0.487 µM (active).

As to `COc1cc(/C=C2/C(=O)Nc3ccccc32)cc(OC)c1O`, the Potency was 30.7 µM (active).

On to `O=C1Nc2ccccc2/C1=C\c1ccc(O)cc1`, for which the Potency was 24.4 µM (active).

Take `O=C1Nc2ccccc2/C1=C/c1cc(Cl)c(O)c(Cl)c1`: the Potency is 0.867 µM (active).

For `O=C1Nc2ccccc2C12CC2c1cc(Cl)c(O)c(Cl)c1` (centres undefined), the Potency was 10.9 µM (active).

In the case of `O=C1Nc2ccccc2/C1=C/c1cccc(C(=O)O)c1`, the Potency is 10.9 µM (active).

For `O=C1Nc2cccc(Cl)c2/C1=C\c1cc(Cl)c(O)c(Cl)c1`, the Potency was 3.07 µM (active).

Turning to `COc1cc(/C=C2\C(=O)Nc3ccccc32)ccc1O`, the Potency is 19.4 µM (active).

Turning to `COc1ccc(/C=C2/C(=O)Nc3ccccc32)cc1O`, the Potency was 0.772 µM (active).

As to `O=C1Nc2ccccc2/C1=C\c1ccc([N+](=O)[O-])cc1`, the Potency was 2.74 µM (active).

For the molecule `O=C1Nc2ccccc2/C1=C\c1ccc(O)c(F)c1`, the Potency is 2.18 µM (active).

As for `O=C1Nc2ccccc2/C1=C\c1cc(Br)c(O)c(Br)c1`, the Potency was 1.22 µM (active).

`Cc1cccc2c1NC(=O)/C2=C/c1cc(Cl)c(O)c(Cl)c1`: the Potency was 0.547 µM (active).
